# Legend:
# Conditions in all cases: concentration: 1 μM, replicates: in singlicate; n = 1
# NEK5 = system: NEK5
# NEK6 = system: NEK6
# NEK7 = system: NEK7
# NEK9 = system: NEK9
# NIK = system: T1, NIK
# T1 construct: gene MAP3K14
# NIM1 = system: T2, NIM1
# T2 construct: gene MGC42105
# NLK = system: NLK
# OSR1 = system: T3, OSR1
# T3 construct: gene OXSR1
# PAK1 = system: PAK1
# PAK2 = system: PAK2
# 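Also: KINOMEscan kinase panel screen.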
SMILES,%Inh (NEK5) [%],%Inh (NEK6) [%],%Inh (NEK7) [%],%Inh (NEK9) [%],%Inh (NIK) [%],%Inh (NIM1) [%],%Inh (NLK) [%],%Inh (OSR1) [%],%Inh (PAK1) [%],%Inh (PAK2) [%]
Cc1ccc(NC(=O)Nc2ccc(Cl)c(C(F)(F)F)c2)cc1-c1ccc(C(=O)Nc2ccncc2)cc1 [GSK1398470],11,12,2,20,0,0,21,35,19,19
CS(=O)(=O)CCNCc1nc(-c2ccc3ncnc(Nc4ccc(OCc5ccccc5)c(Cl)c4)c3c2)cs1.Cl [GW582764],0,0,0,0,4,38,0,2,15,19
CC(=O)c1cccc(NC(=O)NC2CCN(c3ccnc(Nc4ccc(F)cc4)n3)C2)c1 (stereo not shown) [GSK1379710],35,0,0,15,0,38,25,5,8,0
CCCCc1nn2ncccc2c1-c1ccnc(NC2CC2)n1 [GW684374],4,0,0,4,0,1,68,0,6,0
Fc1ccc(-c2nc[nH]c2-c2ccncc2)cc1 [SB-217360],0,0,0,0,20,4,49,0,23,25
Cc1cccc2c(-c3ccncn3)c(-c3ccc(F)cc3)nn12 [GW515532],0,0,0,5,1,14,44,10,13,8
COC(=O)c1cccc(NC(=O)NC2CCN(c3ccnc(Nc4ccc(OC)cc4)n3)C2)c1 (stereo not shown) [GSK1379746],23,0,0,0,8,53,35,0,0,0
COc1cccc(NC(=O)Nc2ccc(C)c(-c3ccc(C(=O)Nc4ccncc4)cc3)c2)c1 [GSK1398474],2,3,0,12,0,0,30,6,29,16
CS(=O)(=O)CCNCc1nc(-c2ccc3ncnc(Nc4ccc5c(cnn5Cc5ccccc5)c4)c3c2)cs1.Cl.Cl [GW569716],0,0,0,0,26,41,16,0,0,1
COC(=O)C(Cc1ccccc1)NC(=O)NC1CCN(c2ccnc(Nc3ccc(F)cc3)n2)C1 (stereo not shown) [GSK1379714],12,0,0,17,50,33,6,5,9,5
Cc1cnc(N)c(/C=C/c2cncc(C(=O)NCCc3ccc(Cl)cc3Cl)c2)c1.Cl [GSK190937],9,0,0,0,10,18,7,0,4,10
Cc1c(Cn2c(C)c(C)n3c(=O)cc(N4CCOCC4)nc23)cccc1C(F)(F)F [GSK2328680],0,0,0,12,9,11,12,11,0,0
COC(=O)c1cccc(NC(=O)NC2CCN(c3ccnc(Nc4ccc(F)cc4)n3)C2)c1 (stereo not shown) [GSK1379725],10,0,0,0,0,27,0,10,0,0
O=C1NC(=O)C(c2ccc(Cl)cc2)=C1Nc1ccc(O)cc1 [SB-340867],0,0,11,0,0,0,0,0,0,7
O=C(Nc1n[nH]c2nc(-c3cccs3)c(Br)cc12)C1CC1 [SB-735297],0,0,13,0,0,0,0,0,0,39
Nc1nccc(-c2c(-c3ccc(F)cc3)ncn2C2CCN(Cc3ccccc3)CC2)n1 [SB-219980],1,9,0,6,15,10,93.9,10,0,19

SMILES,%Inh (NEK5) [%],%Inh (NEK6) [%],%Inh (NEK7) [%],%Inh (NEK9) [%],%Inh (NIK) [%],%Inh (NIM1) [%],%Inh (NLK) [%],%Inh (OSR1) [%],%Inh (PAK1) [%],%Inh (PAK2) [%]
c1ccc(-c2ccnc3[nH]ccc23)cc1 [SB-693578],8,0,0,0,43,26,23,30,0,0
COc1ccc(Nc2nccc(N3CCC(NC(=O)c4cc5ccccc5s4)C3)n2)cc1 (stereo not shown) [GSK1379738],19,0,0,0,1,9,20,0,2,0
O=C1NC(=O)C(c2ccc(Cl)cc2)=C1Nc1cccc(Cl)c1 [SB-317651],6,0,0,0,5,12,0,0,2,17
O=C(Nc1n[nH]c2cc(-c3ccsc3)ccc12)C1CC1 [SB-732932],0,12,6,0,26,5,46,27,9,45
COc1ccc(Nc2nccc(N3CCC(NC(=O)C(C)c4ccc(Cl)cc4)C3)n2)cc1 (stereo not shown) [GSK1379735],32,0,6,2,12,13,14,0,16,38
COc1ccc(Nc2nccc(-c3ccc(NC(=O)c4cc5cc(F)ccc5[nH]4)cc3)n2)cc1 [GSK1229496],14,0,0,0,30,0,23,8,0,0
O=c1cc(N2CCOCC2)nc2n(Cc3ccccc3F)ccn12 [GSK2297428],0,0,0,0,0,2,0,0,21,0
COc1ccc(CSc2nnc(-c3ccc4ncsc4c3)o2)cc1C(F)(F)F,0,0,0,0,0,0,0,0,16,16
CC(=O)c1c(C)c2cnc(Nc3ccn(C)n3)nc2n(C2CCCC2)c1=O,18,0,0,0,0,2,25,0,0,0
CS(=O)(=O)Cc1ccc(Nc2nccc(-c3c(-c4cccc(NC(=O)C5CCCCC5)c4)nn4ncccc34)n2)cc1 [GSK350559],15,4,18,0,0,32,1,22,7,8
NS(=O)(=O)c1cccc(N/C=C2\C(=O)Nc3ccc(S(=O)(=O)Cc4c(Cl)cccc4Cl)cc32)c1 [GSK398099],26,0,0,13,2,0,20,9,0,0
COc1ccc(CSc2nnc(-c3ccc4nccn4c3)o2)cc1C(F)(F)F,4,10,7,0,0,0,18,8,15,61
COc1nccc(-c2c(-c3ccc(F)cc3)ncn2CCCN2CCOCC2)n1 [SB-282852],0,0,0,0,18,34,0,0,0,0
Cn1cncc1-c1cc2c(Nc3ccc(OCc4ccccc4)cc3)ncnc2cn1 [GW281179],26,0,0,45,3,21,29,14,10,19
Cc1ccc(NC(=O)Nc2ccccc2)cc1-c1ccc(C(=O)Nc2ccncc2)cc1 [GSK1398471],4,0,0,23,0,0,51,14,20,13

# Reference: PMC5540273 (PLoS ONE, 2017)
